Compounds with a hit are over-represented: about 11% of the library has one in this group of screens.
Vaccinia mCherry – inhibitors of vaccinia virus infection (mCherry reporter signal); Potency, µM (doses to about 36.5 µM), for the others: at the highest dose activity change, negative = inhibition, usual class: inhibitors; Vaccinia virus mCherry reporter infection, fluorescence; hit rate 0.63% among 310,000; calls by dose curve; tested in A549 cells; note: % is set by controls: 0 for no effect and ±100 for the full control effect; nearly all actives have a fitted effect of over 35% in size
NS1 function inh – influenza NS1 inhibition | Potency, µM (series often up to 46.1 µM), for the others: at the top dose activity, positive = more growth | hit rate 0.4% among 270,000 | AID 2326; calls by dose curve; note: actives are rising curves; nearly all actives have a fitted effect of over 50% in size
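Read-out: OD600 growth recovery of NS1-expressing budding yeast. Cells grown overnight at 30C in -URA glucose medium, washed, resuspended and diluted 1:100 in 2% galactose assay medium, pH 6.0. Same strain lacking NS1 served as positive control.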
HCV inhibitor – inhibitors of hepatitis C virus infection; hit rate 3.4% among 340,000; Huh7.5.1 HCVcc-Cre infection, luciferase reporter, 44 h; Potency, µM (top dose mostly 41.8 µM), without a hit: at the highest dose activity change, negative = inhibition, actives largely listed as inhibitors; note: % is set by controls: 0 for no effect and ±100 for the full control effect
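Luciferase read-out (15 sec integration) after a 15 min room-temperature substrate step quantifies HCVcc-Cre infection. Cells, 1,000 per well, had compound added 4 h post-plating, then virus at ~0.5 moi, and were cultured 44 h.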
Pf growth 96h – P. falciparum growth inhibition at 96 hour, primary screen for plastid delayed-death inhibitors. Potency, µM (titrated, usually from 28.7 µM), without a hit: top-dose activity change, negative = inhibition, actives largely listed as inhibitors. AID 504834. P. falciparum luciferase reporter growth, 96 h. hit rate 6.9% among 320,000; note: % is set by controls: 0 for no effect and ±100 for the full control effect
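Luminescence readout: decreased luciferase signal marks inhibited growth of reporter-expressing P. falciparum in infected red cells (2% hematocrit, 0.05% parasitemia final), exposed to compound two generations (96 h, 37 C, 5% CO2).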
VACV Venus inh – vaccinia inhibition (Venus reporter); Potency, µM (series often up to 36.5 µM), inactives show at the top dose activity change, negative = inhibition, most hits filed as inhibitors; Vaccinia virus Venus reporter expression, fluorescence; hit rate 0.46% among 330,000; calls by dose curve; tested in A549 cells; note: % is set by controls: 0 for no effect and ±100 for the full control effect; nearly all actives have a fitted effect of over 30% in size
Pf growth 48h – inhibits P. falciparum growth in the first generation, 48 h. P. falciparum luciferase growth in erythrocytes, 48 h. Potency, µM (doses to about 28.7 µM), inactives show top-dose activity change, negative = inhibition, most hits filed as inhibitors. hit rate 5.9% among 310,000; note: % is set by controls: 0 for no effect and ±100 for the full control effect
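Luciferase-expressing P. falciparum in infected erythrocytes (2% hematocrit, 0.1% parasitemia final) in RPMI 1640/0.5% Albumax were exposed to compound for 48 hours at 37 C, 5% CO2; growth read as luminescence.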
The depositor's hits bear a star; i = inactive; ? = inconclusive; nt = no result given; [ ] = dose if it differs, or a comment. Unless noted, calls come from the whole dose curve; as a rule, active = well fitted inhibition curve with a large enough effect; inconclusive = small, poorly fitted or top-dose-only effect, or another doubt; inactive = no such curve, though single readings can be large or run the other way. Potency is the fitted concentration of half-maximal effect.

SMILES	Vaccinia mCherry	NS1 function inh	HCV inhibitor	Pf growth 96h	VACV Venus inh	Pf growth 48h
O=C(Nc1cccc(C(=O)Nc2ccccc2C(=O)O)c1)c1cccc(Cl)c1	nt	nt	14.5%	nt	nt	nt
CCn1nc(NC(=O)c2ccncc2)c2cc3ccc(C)cc3nc21	nt	-1.7%	?	8.7%	nt	8.2%
CC1CCN(CCCCOc2ccccc2Br)CC1	i	-9.4%	?	?	-3.7%	?
Cc1cc(=O)n2[nH]c(-c3ccc(C(C)(C)C)cc3)cc2n1	nt	-1.1%	10µM*	4.65µM*	nt	2.94µM*
Cc1ccc(C23OCCN2CCn2nc4ccccc4c23)cc1 (configuration not stated)	i	nt	-5.8%	28.4%	-3.1%	-7.2%
CN(C)/C=N/C1=C(C#N)C(c2cccs2)c2ccc3ccccc3c2O1 (configuration not stated)	-17.9%	3.8%	?	-107.9%	-11.6%	-1.2%
CCOc1ccc(S(=O)(=O)N/N=C2/CC(c3ccccc3)Oc3ccccc32)cc1 (configuration not stated)	nt	1.7%	-8.1%	?	nt	nt
CC(=O)CN1Cc2ccccc2/C1=N\C(=O)Nc1ccccc1	-22.4%	10.3%	?	?	-13.8%	19.8%
CCOc1ccccc1NC(=O)CSc1nc2cc(O)ccc2c(=O)n1-c1ccc(OC)c(OC)c1	nt	8.4%	11.2µM*	?	nt	?
Cc1ccc2oc(=O)c(S(=O)(=O)c3ccc(C(C)(C)C)cc3)cc2c1	-6.1%	nt	nt	nt	7.8%	nt
Cc1cc(C)c2nc(C)cc(Nc3ccc(C(=O)NCCO)cc3)c2c1	-6.9%	2.8%	-12.5%	11.7µM*	-15.5%	10.4µM*
COCCn1c(SCc2cccnc2)nnc1-c1c[nH]c2ccccc12	-7.6%	-3.1%	16.5%	-69.2%	11.3%	nt
CC(=O)c1cccc(NC(=O)CC2S/C(=N/N=C3CCCCCC3)NC2=O)c1 (configuration not stated)	-8.5%	17.2%	4.3%	17.1%	-13.6%	0.7%
O=C(Nc1cccc(Cl)c1)Nc1csc([N+](=O)[O-])c1	-26.5%	-61.3%	?	2.62µM*	-26.8%	3.7µM*
O=C(CSc1nnc(COc2ccccc2Cl)o1)NC(=O)NC1CCCC1	-17.7%	-44.2%	2.3%	11.7µM*	-10.6%	30.1%
N#Cc1ccc(C23OCCN2CCn2c3c3ccccc3[n+]2[O-])cc1 (configuration not stated)	3.98µM*	nt	?	nt	-26.3%	nt
CC(=O)C1=NN(c2ccccc2)C(c2ccc3c(c2)OCO3)N1c1ccc(N2CCOCC2)cc1 (configuration not stated)	-9.1%	6.6%	?	?	-13.0%	14.7µM*
COc1cccc(/C=C2\Oc3cc(OCC(=O)N4CCCCC4)ccc3C2=O)c1OC	?	-13.8%	?	?	-19.1%	?
COc1cc2oc(=O)cc(CN3CCN(c4ccccc4OC)CC3)c2cc1Cl	29.5%	nt	nt	nt	1.8%	nt
CCCCc1nc(N2CCOCC2)c(C#N)c2c1COC(C)(C)C2	nt	-42.6%	-19.4%	9.28µM*	-9.3%	6.57µM*
COC(=O)c1cc(S(=O)(=O)N2CCCCC2)ccc1N1CCOCC1	-5.9%	nt	0.4%	-11.8%	0.3%	?
COC(=O)C(NC(=O)CCc1c(C)nc2c(c(C)nn2-c2ccccc2)c1C)C(C)C (configuration not stated)	1.7%	-7.9%	?	1.5%	0.7%	6.57µM*
C=C(C)CN(Cc1ccccc1)C(=S)Nc1ccccc1	-7.9%	1.3%	-12.6%	42.2%	1.0%	-29.9%
O=C(Cn1nc(-c2ccccc2)c2ccccc2c1=O)NN1CCOCC1	-1.9%	-1.8%	8.4%	0.0%	-8.5%	14.7µM*
COC(CN(C)C(=O)c1ccc(CS(=O)(=O)c2ccccc2C)o1)OC	-14.1%	-2.6%	18.9%	?	-7.8%	33.8%
SMILES	Vaccinia mCherry	NS1 function inh	HCV inhibitor	Pf growth 96h	VACV Venus inh	Pf growth 48h
CN(Cc1cnccn1)C(=O)CC1C(=O)NCCN1Cc1c(F)cccc1Cl (configuration not stated)	-19.9%[7.34 µM]	5.9%	4.6%	9.2%	-5.0%[7.34 µM]	0.9%
Cc1ccc(C(=O)N2CCN(c3ccc(NC(=O)c4ccc(Br)o4)cc3)CC2)cc1	?	18.5%	10µM*	nt	-23.2%	10.4µM*
O=C(COC(=O)c1cc[n+]([O-])cc1)Nc1cccc(Cl)c1Cl	-26.9%	nt	22.4%	17.1%	-8.1%	11.7µM*
CCOC(=O)C1=C(C)NC(C)=C(C(=O)OCC)C1c1cccs1	-25.9%	5.6%	1.4%	9.28µM*	-12.1%	9.28µM*
Cc1ccc(CNc2cnn(C34CC5CC(CC(C5)C3)C4)c(=O)c2Cl)cc1	-23.7%	7.7%	-9.8%	?	-15.0%	3.6%
Cc1ccc2cc(C(c3nnnn3CC3CCCO3)N3CCCC4(CCCCC4)C3)c(=O)[nH]c2c1 (configuration not stated)	-11.9%	-11.9%	0.1%	nt	-10.2%	nt
O=C(/C=C/c1c(F)cccc1Cl)Nc1ccc(S(=O)(=O)Nc2ncccn2)cc1	-15.4%	-0.3%	0.2%	13.1µM*	-11.3%	-5.2%
CN(C)CCCN1c2ccccc2Sc2ccc(C(F)(F)F)cc21	?	-30.3%	?	15.1µM*	?	?
CCCCn1c2c(c(=O)n(C)c1=O)C(c1ccc(OC)cc1)N1CCCCCC1=N2 (configuration not stated)	-21.7%	-34.5%	-15.0%	7.38µM*	-9.5%	?
CCCCCn1nc(C)c(/C=N\NC(=O)c2cc(C)oc2C)c1C	-13.9%	-2.2%	?	-26.0%	4.2%	13.1µM*
O=S(=O)(c1cccs1)N1CCN(c2ccccc2Cl)CC1	-14.7%	nt	nt	nt	-7.2%	nt
Brc1cccc(OCCN2CCCCC2)c1	-10.0%	4.3%	23.5%	-25.8%	-0.8%	11.7%
COc1c(C)cccc1C(=O)Nc1ccc(N2CCN(C(=O)c3ccccc3C)CC2)cc1	-20.0%	-22.7%	7.94µM*	-14.7%	-29.8%	?
COc1cccc(N(C(=O)c2ccco2)C(C(=O)NC2CCCC2)c2ccc(N(C)C)cc2)c1 (configuration not stated)	nt	-19.0%	?	16.4%	-9.0%	0.0%
NC(=O)c1ccccc1NC(=O)c1cc(S(=O)(=O)N2CCCCC2)ccc1N1CCOCC1	-3.1%	nt	9.9%	6.57µM*	-12.7%	13.1µM*
Cc1ccc(CN(C(=O)c2cc(=O)c3cc(Cl)c(C)cc3o2)C2CCS(=O)(=O)C2)cc1 (configuration not stated)	nt	9.3%	9.4%	4.65µM*	nt	?
O=C(NC(=O)c1ccccc1O)c1ccc(C(F)(F)F)cc1	20.0%	6.1%	?	2.33µM*	28.4%	?
O=C(COc1ccccc1[N+](=O)[O-])Nc1ccc(NC(=O)c2cc3ccccc3o2)cc1	i	-1.2%	11.2µM*	9.1%	-8.3%	?
CC1CCCN(C(=O)c2ccc(OC3CCN(CCc4ccccc4)CC3)cc2)C1 (configuration not stated)	nt	-14.8%	?	1.4%	nt	?
COc1cc(C(O)c2nc3ccccc3s2)cc(OC)c1OC (configuration not stated)	?	-8.3%	7.08µM*	-2.0%	-29.3%	-7.6%

Compound activity: PubChem, National Center for Advancing Translational Sciences (NCATS)
